Sfp PPTase inh – inhibitors of Bacillus subtilis Sfp phosphopantetheinyl transferase; Potency, µM, most hits filed as inhibitors; Biochemical Sfp PPTase activity, qHTS; hit rate 3.5% among 310,000; AID 1490;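 note: the enzyme is Sfp with the accession as filed and its product quenches rhodamine fluorescence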
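Step 1, compound plus 15 nM Sfp-PPTase, 15 min, room temperature. Step 2, add rhodamine-CoA (5 uM) and BHQ-2-YbbR (12.5 uM). Step 3, read 525/598 nm fluorescence at 0 and 30 min.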
BAZ2B inh – blocks human BAZ2B; Q9UIF8; AlphaScreen BAZ2B-H3K14Ac peptide displacement; Potency, µM (titrated, usually from 114 µM), hits mostly inhibitors; hit rate 4.4% among 360,000; note: nearly all actives have a fitted effect of over 60% in size
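Compounds, titrated to a top concentration of 110 uM, were incubated 30 min at room temperature with preformed BAZ2B/acetyl-K14 H3 peptide complex (50 nM each). Proximity signal was measured by AlphaScreen after 20 min with beads.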
JMJD2A Tudor inh – blocks the human JMJD2A Tudor domain; Potency, µM (titrated, usually from 114 µM), most hits filed as inhibitors; AID 504339; AlphaScreen JMJD2A-Tudor / H3K4me3 peptide binding; hit rate 4.4% among 390,000; O75164; note: nearly all actives have a fitted effect of over 50% in size
G9a block – inhibitors of human histone lysine methyltransferase G9a | hit rate 8.8% among 350,000 | G9a H3K9 monomethylation, AlphaScreen, 2 h | Potency, µM (series often up to 102 µM), hits mostly inhibitors | Q96KQ7 | AID 504332; note: nearly all actives have a fitted effect of over 75% in size
Target sequence (Q96KQ7 913-1193 limits assumed): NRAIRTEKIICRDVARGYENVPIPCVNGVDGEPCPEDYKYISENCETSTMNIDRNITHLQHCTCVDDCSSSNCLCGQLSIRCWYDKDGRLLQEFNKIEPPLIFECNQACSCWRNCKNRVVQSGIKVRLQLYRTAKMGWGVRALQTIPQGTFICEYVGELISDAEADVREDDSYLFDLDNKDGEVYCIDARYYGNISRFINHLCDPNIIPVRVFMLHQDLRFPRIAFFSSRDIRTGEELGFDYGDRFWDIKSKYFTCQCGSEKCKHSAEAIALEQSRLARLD
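G9a (20 nM) preincubated 15 min RT with compounds, then 500 nM biotinylated H3K9 peptide and 20 uM SAM added; 2 h RT reaction. Monomethyl-H3K9 product detected by AlphaScreen with anti-H3K9me1 antibody, streptavidin donor and anti-rabbit IgG acceptor beads.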
HP1b chromo inh – HP1-beta chromodomain-methylated histone interaction inhibition; AlphaScreen HP1-beta / biotin-H3K9me3 peptide binding; hit rate 0.56% among 390,000; Potency, µM (doses to about 114 µM), actives largely listed as inhibitors; AID 540317; note: nearly all actives have a fitted effect of over 70% in size
Target sequence (P83916 whole entry, looked up): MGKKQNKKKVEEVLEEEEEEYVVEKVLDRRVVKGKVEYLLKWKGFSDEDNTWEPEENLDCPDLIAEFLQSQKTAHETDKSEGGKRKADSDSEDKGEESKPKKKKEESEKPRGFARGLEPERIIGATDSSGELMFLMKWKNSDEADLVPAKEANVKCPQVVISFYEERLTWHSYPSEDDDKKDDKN
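HP1-beta protein (50 nM final) preincubated 30 min at room temperature with biotinylated H3(1-18)K9me3 peptide (50 nM) in PBS pH 7.4, 0.01% Tween-20, then compound added for 30 min. AlphaScreen streptavidin donor/nickel chelate acceptor beads (10 ug/mL final), 30 min dark, luminescence read.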
Hits are given with their value; – = inactive; ? = inconclusive; · = no result shown; ! = not confirmed by another sample; [ ] = another dose, or the depositor's remark. Shown are actives, neighbours in structure and some others; about 12% of the full set was active somewhere. Calls come from the whole dose curve; as a rule, active = well fitted curve in the direction sought with a large enough effect; inconclusive = small, poorly fitted or top-dose-only effect, or another doubt; inactive = no such curve, though single readings can be large; an effect the other way counts as inactive or inconclusive.

SMILES | Sfp PPTase inh | BAZ2B inh | JMJD2A Tudor inh | G9a block | HP1b chromo inh
COc1ccccc1OC(C)C(=O)Nc1ccc2c(c1)OCCO2 (centres undefined) | – | – | – | 32µM | –
Cc1ccccc1OCC(=O)NCCCNC(=O)c1ccco1 | – | – | – | – | –
CCc1ccc(NC(=O)C2=C(C)C(=O)OC23CCCCC3)cc1 | · | ? | – | – | –
CC(=O)Nc1cccc(C(=O)OCC(=O)N2CCN(C(=O)COC(=O)c3cccc(NC(C)=O)c3)CC2)c1 | · | · | – | · | –
CC(=O)NCCNc1cc(-c2ccccc2C)ncn1 | – | · | · | –[0.501 µM] | ·
CCN(Cc1ccccc1)C(=O)/C=C/c1ccccc1[N+](=O)[O-] | – | 89µM | – | – | –
Cc1ccc(C)c(NC(=S)N2CCN(c3ccccn3)CC2)c1 | – | – | – | · | –
Cc1cccc(Nc2nc(C#N)nc(NC3CCCC3)n2)c1 | · | · | – | · | ·
O=C(Nc1nncs1)c1cccnc1Cl | – | – | – | 1.4µM | –
CCOc1ccc(NCc2nc3ccccc3n2CCOc2ccc(C)cc2)cc1 | · | 13µM | 11µM | 14µM | ?
Cc1ccc(S(=O)(=O)NC(Cc2ccc(Cl)cc2)C(=O)O)cc1 (centres undefined) | – | – | – | – | –
Brc1cccc(OCCn2ccnc2)c1 | 56.2µM | 39.8µM | 3.55µM | 8.91µM | –
COc1cc(/C=C2\C(=O)N(c3ccccc3)N=C2C)ccc1Oc1ccc([N+](=O)[O-])cc1[N+](=O)[O-] | – | 45µM | 25µM | ? | ?
Cc1cc(NC(=O)c2coc(=O)c(Br)c2)ccc1C(C)C | – | – | – | 50µM | –
Nc1nc(=S)c2ncn(C3OC(CO)C(O)C3O)c2[nH]1 (centres undefined) | 6.3µM | 45µM | 7.9µM | 2µM | ?
O=C(Nc1ccccc1C(=O)N1CCN(Cc2ccccc2)CC1)c1ccccn1 | – | – | ? | 14µM | –
CCCCCCCCS(=O)CCC(=O)O (centres undefined) | – | – | – | 22.4µM | –
Cn1cnc([N+](=O)[O-])c1Sc1nc(N)nc2c1ncn2C1CC(O)C(CO)O1 (centres undefined) | · | · | – | · | –
COc1ccc(C2NCCc3c2[nH]c2ccccc32)cc1CSc1nc2ccccc2s1 (centres undefined) | 44.7µM | 44.7µM | 25.1µM | 8.91µM | ?
Cc1cc(C)c(C)c(S(=O)(=O)N2CCC(C(=O)OCC(=O)NC3CCS(=O)(=O)C3)CC2)c1C (centres undefined) | · | · | – | · | –
CC(=O)NCCC(=O)Nc1cccc(S(=O)(=O)N(C)c2ccccc2)c1 | – | – | – | – | –
O=c1c(-c2cc(F)cc(F)c2)nc2cncnc2n1Cc1ccccc1Cl | ? | · | · | –[0.501 µM] | ·
COc1ccc2[nH]c3c(c2c1)CCN1C(=O)N([C@@H](C)C(=O)NCc2ccco2)C(=O)[C@]31C | – | 50µM | – | – | –
Cn1cnc(S(=O)(=O)Nc2cc(-c3ccc(Cl)cc3)nn2C)c1 | – | – | – | 50µM | –
CCOC(=O)c1c(C)[nH]c(CCC(=O)NCc2cccc(OC)c2)c1C | · | – | – | – | –
SMILES | Sfp PPTase inh | BAZ2B inh | JMJD2A Tudor inh | G9a block | HP1b chromo inh
COc1ccccc1C(=O)NNC(=S)NC(=O)c1ccco1 | – | – | – | 28µM | –
CCC(=O)Nc1cc(Cl)ccc1C(=O)O | – | ? | 79µM | – | –
NCCNCCNCCN | – | ? | – | – | –
CCOc1ccc(NC(=O)c2c(NCc3ccc(C)o3)sc3c2CCCCC3)cc1 | · | – | ? | 5.62µM | –
NC(c1ccccc1)c1ccncc1 (centres undefined) | – | ? | – | 44.7µM | –
CCOC(=O)NNC1CC(=O)N(c2ccccc2)C1=O (centres undefined) | – | – | – | ? | –
COc1ccc(CCn2c(=S)[nH]c3cc(C(=O)N4CCOCC4)ccc3c2=O)cc1OC | – | – | – | 8.9µM | –
CN(C)S(=O)(=O)c1ccc2c(c1)/C(=C/c1cc3c([nH]1)CCCC3)C(=O)N2 | · | – | – | 11µM! | –
Cn1cnc2cc(NC(=O)c3cccs3)ccc21 | – | – | – | · | –
CC(Nc1ccc(-c2nc(-c3ccncc3)no2)cc1[N+](=O)[O-])c1ccccc1 (centres undefined) | · | – | – | – | –
Cc1cccc(Cl)c1OCCCn1ccnc1 | – | 28µM | 7.9µM | 10µM | 28µM
CCOc1ccc(NC(=O)c2c(NCc3cc(OC)c(OC)cc3OC)sc3c2CCCC3)cc1 | · | 25.1µM | 25.1µM | 12.6µM | ?
C=C1c2ccccc2O[C@H](C(=O)OCC)[C@@H]1C1CCCCC1 (tested in a mixture with another compound) | – | · | · | – | ·
NCCCCN | – | · | · | 50µM! | ·
COC(=O)c1c(-c2ccc(Cl)cc2)noc1N1CCN(c2ccc(F)cc2)CC1 | · | ? | – | – | –
Cc1[nH]c2ccccc2c1C(C[N+](=O)[O-])c1cccc(O)c1 (centres undefined) | – | – | – | ? | –
N#CC1=C(NC=NCc2ccccc2)Oc2ccc3ccccc3c2C1c1ccccc1 (centres undefined) | · | · | – | · | ·
CC(=O)c1c(C)[nH]c(C(=O)NNC(=O)c2ccc(C)cc2)c1C | · | · | – | · | –
CCCn1c(C)nc2c(NCCCN(CC)CC)nc(C)nc21 | – | · | · | · | ·
CC1(C)CC(=O)c2c(oc3cc(O)c(O)cc23)C1 | 56µM | – | 14µM | 3.5µM | –
Cn1c(=O)n(C)c2cc(NS(=O)(=O)c3ccc(F)cc3)c(NCc3ccccc3)cc21 | · | – | ? | 11µM | –
Cc1ccc(NC(=O)C2CCCN2S(=O)(=O)c2ccc3nc(-c4ccccc4)[nH]c3c2)cc1C (centres undefined) | · | 79µM | – | – | –
O=C(Nc1ccc(Cl)cc1N1CCOCC1)C1CCCCC1 | – | – | – | · | –
COC(=O)C/C=C\[C@@H](C)[C@@H](/C=N\OCC[C@@H]1C=C[C@H](OC(C)=O)[C@H](COC(C)=O)O1)OC | 1µM | · | · | · | ·
Cc1ccc(NC(=O)c2cc(N3C(=O)C=CC3=O)ccc2N2CCOCC2)cc1 | 4.5µM | ? | 11µM | 1µM | ?
SMILES | Sfp PPTase inh | BAZ2B inh | JMJD2A Tudor inh | G9a block | HP1b chromo inh
C#CCOCCOCCOCCNc1nc(N2CCN(C(=O)[C@H]([C@@H](C)CC)n3cc([C@@H](N)CO)nn3)CC2)nc(N2CCN(C(=O)[C@H](CCCCN)n3cc([C@@H](N)CO)nn3)CC2)n1 | · | · | 56µM | · | –
O=C1[C@H]2[C@@H](C3CC3)N3C(=O)CN(Cc4ccccn4)C(=O)[C@@]3(Cc3ccccc3)[C@H]2C(=O)N1c1ccccc1 | – | – | – | · | –
CN1N=C2c3ccccc3CCCC2C1c1ccc(F)cc1 (centres undefined) | – | – | – | 79.4µM | –
CCc1ccc(N(CC)C(=O)c2sc3nc4n(c(=O)c3c2C)CCCC4)cc1 | · | 25µM | 79µM | 16µM | –
C=CCc1cc(OC)ccc1OCCOCCC(C(=O)OCC)C(=O)OCC | – | – | – | – | –
CCOC(=O)N1CCN(C(=O)c2ccc(OC)c(OC)c2)CC1 | – | – | – | – | –
O=C(O)/C=C/C(=O)Nc1nccs1 | – | – | – | – | –

Source: PubChem
